# Target: Follistatin (Homo sapiens) (UniProt P19883)
# Experiment: FST protein binding to printed compounds – biochemical, small-molecule microarray, 635/667 nm fluorescence, primary screen (AID 1132)
# Conditions: 635 nm fluorescence, higher = more signal
# Follistatin (Homo sapiens), sequence (P19883 whole entry, looked up): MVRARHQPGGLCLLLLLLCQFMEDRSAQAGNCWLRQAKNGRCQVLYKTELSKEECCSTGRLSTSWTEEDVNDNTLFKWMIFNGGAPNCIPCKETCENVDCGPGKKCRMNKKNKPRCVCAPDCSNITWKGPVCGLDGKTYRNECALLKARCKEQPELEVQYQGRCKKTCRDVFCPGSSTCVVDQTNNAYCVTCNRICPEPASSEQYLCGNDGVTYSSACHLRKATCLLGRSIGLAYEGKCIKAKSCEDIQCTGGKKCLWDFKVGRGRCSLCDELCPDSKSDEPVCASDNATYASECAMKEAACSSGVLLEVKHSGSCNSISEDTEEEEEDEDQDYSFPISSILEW
row,SMILES,composite z-score
1,Cc1ccc(S[C@]2(C(=O)NCCCN(C)C)CC(=O)N(C3CCCCC3)[C@@H]2c2ccc(CO)cc2I)cc1,-0.351
2,O=C1C2C=CC(C(O)C#Cc3ccccc3)N(Nc3ccccc3)C2C(=O)N1c1ccccc1 (stereo unspecified),0.108
3,O=C1NC(=O)C2C1C=CC(C(O)C=Cc1ccc([N+](=O)[O-])cc1)N2Nc1ccccn1 (stereo unspecified),0.637
4,Cc1ccc(S(=O)(=O)N[C@H]2COC(=O)CC=C[C@H](C)COC(=O)N[C@@H](C)C(=O)CC=C[C@@H]2C)cc1,0.953
5,Cc1ccc(N2C(=O)c3ccccc3[C@](C)(C(=O)NCC(C)C)[C@@H]2c2ccc(CO)cc2)nc1,-0.125
6,O=C1C2C=CC(C(O)c3ccccc3)N(n3cnnc3)C2C(=O)N1Cc1ccccc1 (stereo unspecified),0.438
7,COc1cc([C@@H]2N[C@H](C(=O)O)Cc3c2[nH]c2ccccc32)cc(OC)c1OC,0.275
8,C=CCNC(=O)[C@H]1[C@@H]2C(=O)O[C@@H](c3ccccc3)[C@@H](c3ccccc3)N2[C@@H](c2ccc(O)cc2)[C@]12C(=O)Nc1ccc(C#CCNC(N)=O)cc12,0.094
9,CCC#CCN(Cc1ccccc1Br)[C@H](/C=C/c1ccccc1)[C@@H](O)Cc1ccccc1,-0.886
10,CCCC=C(CCC)[C@@H](NC(=O)c1ccccc1)c1ccccc1,-0.536
11,CO[C@H]1O[C@H](CO)[C@@H](OC(=O)CCc2ccccc2)[C@@H]2OC(=O)[C@H](Cc3cccc(Br)c3)C/C=C/C[C@@H](Cc3cccc(Br)c3)C(=O)O[C@@H]12,-1.19
12,C=CCC(OC(C)=O)[C@@H]1[C@@H](N(Cc2cccc3ccccc23)C(=O)c2ccc(C)cc2)c2cc(OCCCO)ccc2N1C(=O)c1ccc(-c2ccccc2)cc1 (stereo partly specified),0.679
13,Cc1ccc(N2C(=O)c3ccccc3[C@](C)(C(=O)O)[C@@H]2c2ccc(CO)cc2)nc1,-1.04
14,C[C@@H]1CC[C@H]2C(=O)N3[C@@H](CC[C@@H](C)[C@@H]3c3cccc(N4CCOCC4)c3)C(=O)N2[C@H]1c1cccc(N2CCOCC2)c1,1.16
15,Cc1ccc(S[C@]2(C(=O)NCCN3CCOCC3)CC(=O)N(C3Cc4ccccc4C3)[C@@H]2c2ccc(CO)cc2I)cc1,-1.23
16,N#Cc1ccc(NN2C(C(O)c3ccc(I)cc3)C=CC3C(=O)N(c4ccccc4)C(=O)C32)cc1 (stereo unspecified),0.402
17,CCOC(=O)[C@H]1C/C=C/C[C@H](C(=O)OCC)C(=O)O[C@H]2[C@@H](OC)O[C@H](CO)[C@@H](OC(=O)Nc3ccc(Br)cc3)[C@@H]2OC1=O,0.623
18,C[C@@H]1C=CCC(=O)OC[C@H]2O[C@@H](C=C[C@@H]2O)[C@H](C)C=CCC(=O)OC[C@H]2O[C@H]1C=C[C@@H]2O,1.53

row,SMILES,composite z-score
1,CO[C@@H]1COC(=O)[C@H](C)NC(=O)CC=C[C@@H](C)[C@H](NS(=O)(=O)c2ccc(C)cc2)COC(=O)CC=C[C@@H]1C,-0.268
2,C=C(CCCC)/C(=C/C[C@@H](OC(=O)c1ccncc1)c1cccc(OCCO)c1)c1cc(C(=O)OC)ccc1OC,1.12
3,[N-]=[N+]=NCc1ccccc1C[C@]1(C(N)=O)N=C(c2ccc(OCCCO)cc2)O[C@H]1c1ccccc1CN=[N+]=[N-],1.01
4,CCCCO[C@H]1C[C@H]2C(Br)=C[C@@]1(CO)C(=O)[C@]21CO1,0.452
5,CC(C)N1CC=CC23O[C@@H]4/C=C\CCCOC(=O)C4[C@H]2C(=O)N(CCCCCO)[C@@H]3C1=O (stereo partly specified),-1.15
6,CO[C@@H]1COC(=O)[C@H](C)NC(=O)CC=C[C@@H](C)[C@H](OC)COC(=O)[C@H](C)NC(=O)CC=C[C@H]1C,0.614
7,CCOC(=O)C[C@H]1[C@H](OC(=O)Cc2ccc3c(c2)OCO3)[C@@H](NC(=O)c2ccc3ccccc3c2)c2cc(OCCCO)ccc2N1C(=O)Cc1ccc(OC)cc1,0.413
8,CCCN1C(=O)[C@@]2(CCS(=O)(=O)c3ccccc3)N=C(c3ccc(OCCCO)cc3)O[C@H]2c2ccccc21,1.4
9,CCCC[C@@H]1C[C@H]1[C@@H](NC(=O)c1cccs1)c1ccc(Cl)cc1,-1.44
10,C[C@H]1COC(=O)[C@@H]2CCCN2C(=O)[C@@H](C)COC(=O)[C@@H]2CCCN2C1=O,0.0429
11,[N-]=[N+]=NCc1ccccc1C[C@@]1(C(=O)O)N=C(c2ccc(OCCCO)cc2)O[C@@H]1c1ccccc1N=[N+]=[N-],0.622
12,O=C1C2C=CC(C(O)C(c3ccccc3)c3ccccc3)N(Nc3ccc([N+](=O)[O-])cc3)C2C(=O)N1c1ccccc1 (stereo unspecified),1.04
13,CO[C@H]1COC(=O)[C@H](CCSC)NC(=O)CC=C[C@@H](C)COC(=O)[C@@H](OCc2ccccc2)C=C[C@@H]1C,1.18
14,CCC(=O)[C@]12O[C@@]3([C@@H]4C(=O)OCC[C@@H]41)N(Cc1ccccc1)C(C)=C(C(=O)OC)[C@@H](c1ccccc1)N3C2=O,-0.65
15,COC(=O)[C@@]1(Cc2ccc(OC)cc2)[C@H]2c3cc(C(=O)N(C)C)n(CCc4ccc(OC)c(Br)c4)c3C[C@H]2CN1C(=O)c1ccccc1,0.85
16,C#CCCCON=C1C[C@@H](O)[C@@H](O)[C@@H]2[C@@H]3C(=O)N(Cc4ccc5c(c4)OCO5)C(=O)[C@@H]3CC[C@H]12,1.03
17,COC(=O)c1c(CC[C@@H](CO)NC(=O)N[C@H](Cn2cc(-c3cncn3C)nn2)C(C)C)oc(C(C)=O)c1C(=O)OC,0.415
18,CCOC(=O)C1=CC[C@@H](c2ccc(-c3ccc(OCc4ccccc4)cc3)c(OC)c2)N(S(=O)(=O)c2ccc(C)cc2)[C@H]1c1ccccc1,1.2

# Source: PubChem BioAssay
